Data as given in PubChem BioAssay (NCATS).
Inconclusive results are not listed. Calls of active or inactive are those of the source. Calls come from the whole dose curve.

Test: Primary qHTS to identify inhibitors of SARS-CoV-2 cell entry (AID 1645846); note: nearly all actives have a fitted effect of over 45% in size
Conditions: SARS-CoV-2 pseudovirus cell entry assay, luminescence; activity change, negative = inhibition: at 57.1 µM (top of the series) unless noted; series mostly up to 57.1 µM
Outline: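 Inhibition of spike-mediated entry was scored in human ACE2-transfected Expi293F cells. Particles were MLV-pseudotyped with Wuhan-Hu-1 S carrying a 19-aa C-terminal deletion; signal was luciferase after two days, scaled between spike PP and fusion-protein-free PP.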
Potency is the fitted concentration of half-maximal effect.

Row | SMILES | Potency | outcome | activity change, negative = inhibition
1 | CN(C)CC/C=C1\c2ccccc2Sc2ccc(Cl)cc21 | 20 µM (active) |  | 
2 | CCCCCN=C(N)N/N=C/c1c[nH]c2ccc(OC)cc12 | 22.4 µM (active) |  | 
3 | CCCCCCCCCCCCCCCCCCNC(=O)OC1CCN(C(=O)OC[C@H](COC(=O)N(Cc2cccc[n+]2CC)C(=O)c2ccccc2OC)OC)CC1 | 10 µM (active) |  | 
4 | N[C@@H](CSCCCO)C(=O)O |  | inactive [at 27.1 µM] | 
5 | COc1ccc(-c2nc3ccc(C4=NNC(=O)CC4C)cc3[nH]2)cc1 (configuration not stated) |  |  | -33%
6 | O=C(NOCC1CC1)c1ccc(F)c(F)c1Nc1ccc(I)cc1Cl | 31.6 µM (active) |  | 
7 | Cc1cccc(N(C)C(=S)Oc2ccc3c(c2)C2CCC3C2)c1 (configuration not stated) |  | inactive | 
8 | NC(=O)CC[C@@H](N)C(=O)O |  |  | -8.52%
9 | CN(C)c1ccc(C(=C2C=CC(=[N+](C)C)C=C2)c2ccccc2)cc1 | 4.47 µM (active) |  | 
10 | C[C@@H]1C[C@@H]([C@H](O)CC2CC(=O)NC(=O)C2)C(=O)[C@@H](C)C1 | 2.51 µM (active) |  | 
11 | Oc1c(Cl)cc(Cl)c(Cl)c1Cc1c(O)c(Cl)cc(Cl)c1Cl | 3.16 µM (active) |  | 
12 | Nc1ccn([C@H]2CC[C@@H](CO)O2)c(=O)n1 |  | inactive | 
13 | CCOCCn1c(N2CCCN(C)CC2)nc2ccccc21 |  |  | -36.1%
14 | CCC(=O)O[C@]1(C(=O)COC)[C@@H](C)C[C@H]2[C@@H]3CCC4=CC(=O)C=C[C@]4(C)C3(F)[C@@H](O)C[C@@]21C (some centres not stated) |  | inactive | 
15 | OC(CCCN1CCCCC1)(c1ccccc1)c1ccccc1 |  |  | -24.7%
16 | Clc1ccc(C(Cn2ccnc2)OCc2c(Cl)cccc2Cl)c(Cl)c1 (configuration not stated) | 31.6 µM (active) |  | 
17 | CCOc1cc(N)c(Cl)cc1C(=O)NCC1CN(Cc2ccc(F)cc2)CCO1 (configuration not stated) |  | inactive | 
18 | CC[C@H]1CN2CCc3cc(OC)c(OC)cc3[C@@H]2C[C@@H]1C[C@H]1NCCc2cc(OC)c(OC)cc21 | 1.26 µM (active) |  | 
19 | NC(N)=NC(=O)c1nc(Cl)c(N)nc1N |  | inactive | -0.658% [at 114 µM]
20 | COC(=O)[C@H]1[C@H]2C[C@@H]3c4[nH]c5cc(OC)ccc5c4CCN3C[C@H]2C[C@@H](OC(=O)/C=C/c2ccc(O)c(OC)c2)[C@@H]1OC | 12.6 µM (active) |  | 
21 | CC(C)(C)CC(=O)OCC(=O)[C@@]1(O)CC[C@H]2[C@@H]3CCC4=CC(=O)C=C[C@]4(C)[C@H]3[C@@H](O)C[C@@]21C |  | inactive | 
22 | O[C@@H](COc1cccc2ncccc12)CN1CCN(C2c3ccccc3[C@@H]3[C@H](c4ccccc42)C3(F)F)CC1 (some centres not stated) | 28.2 µM (active) |  | 
23 | CCCCC1(COC(=O)CCC(=O)O)C(=O)N(c2ccccc2)N(c2ccccc2)C1=O |  | inactive | 
24 | [O-][n+]1ccccc1SSc1cccc[n+]1[O-] |  |  | -95.2% [at 27.1 µM]
25 | CCOC(=O)C1=C(C)NC(C)=C(C(=O)OCC)C1c1ccccc1/C=C/C(=O)OC(C)(C)C | 25.1 µM (active) |  | 
26 | CC(=O)/C=C/C=C1/C2CCC(C2)C1(C)C (configuration not stated) |  |  | -3.44%
